Test results taken from PubChem BioAssay AID485344 (National Center for Advancing Translational Sciences (NCATS), 2010).
The campaign covered roughly 340,000 compounds. About 6,900 (2%) were called active. This is one part of a sample in which actives are shown more often than they occur. A number with no mark means an inactive call. No stated cut-off is given here; in the data, active means inhibition above about 30%; inactive means below that, where a call was filed.

target: D(2) dopamine receptor (Homo sapiens) (UniProt P14416); experiment: HTS Assay for Allosteric Antagonists of the Human D2 Dopamine Receptor: Primary Screen for Antagonists; conditions: HEK293 TREx D2 cells, calcium flux, dopamine EC80; at 10 µM; stronger effect = higher value; further: 0% is about no effect
Sequence (P14416 whole entry, looked up): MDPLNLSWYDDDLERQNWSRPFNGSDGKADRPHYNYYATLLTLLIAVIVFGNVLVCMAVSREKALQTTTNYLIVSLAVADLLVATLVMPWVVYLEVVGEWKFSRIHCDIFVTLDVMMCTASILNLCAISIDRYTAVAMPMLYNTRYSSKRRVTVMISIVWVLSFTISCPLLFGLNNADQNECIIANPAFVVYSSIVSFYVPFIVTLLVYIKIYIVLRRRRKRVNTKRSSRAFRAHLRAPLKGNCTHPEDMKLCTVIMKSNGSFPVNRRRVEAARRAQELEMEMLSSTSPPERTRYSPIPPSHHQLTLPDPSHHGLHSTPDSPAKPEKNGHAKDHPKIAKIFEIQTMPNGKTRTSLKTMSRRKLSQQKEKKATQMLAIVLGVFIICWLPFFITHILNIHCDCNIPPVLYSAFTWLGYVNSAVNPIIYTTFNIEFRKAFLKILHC
Method in brief: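 Antagonism is scored as inhibition of an EC80 dopamine-evoked calcium signal in a force-coupled, tetracycline-inducible HEK293 T-REx D2 line, with compound present 180 s before agonist.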

Going from `COc1ccc(-c2nc(N)ncc2-c2ccc(Cl)cc2)c(O)c1` to `C=C(C)COc1ccc(-c2nc(N)ncc2-c2ccccc2OC)c(O)c1`, the inhibition rises from -27.1% to -11.9%.

First: CCCCN1C(=O)C(=O)N(CC(=O)Nc2cccc(C(C)=O)c2)C1=O
Second: CCCCn1c(N)c(N(CC(C)C)C(=O)CSc2ccc([N+](=O)[O-])cc2)c(=O)[nH]c1=O
The inhibition of the first is lower: 2.29% for the first, 6.25% for the second.

Going from `COc1ccc(C(=O)OC(C)C(=O)NC2CCCC2)cc1S(=O)(=O)N1CCOCC1` (stereo not drawn) to `COc1ccc(S(=O)(=O)N2CCOCC2)cc1NC(=O)CSc1cc(C)ccc1C`, the inhibition falls from -6.41% to -16%.

Compared with `O=C(NCCCN1CCOCC1)c1ccc(N2CCCC2)c([N+](=O)[O-])c1`, `O=[N+]([O-])c1ccc(NCCCN2CCOCC2)c(Cl)c1` is lower in inhibition: -5.74% for the first, -7.9% for the second.

First: COc1ccc(CC2c3cc(OC)c(OC)cc3CC[N+]2(C)CCC(=O)OCCCCCOC(=O)CC[N+]2(C)CCc3cc(OC)c(OC)cc3C2Cc2ccc(OC)c(OC)c2)cc1OC (stereo not drawn)
Second: COc1ccccc1CN1CCN(Cc2cc(OC)c(OC)cc2OC)CC1
The inhibition of the first is higher: 2.9% for the first, -0.792% for the second.

Compared with `COc1ccc(Cl)cc1NC(=O)CNc1ccccc1F`, `COC(=O)[C@@H](NC(=O)Nc1cc(Cl)ccc1C)C(C)C` is higher in inhibition: 0.751% for the first, 18.4% for the second.

Going from `Cc1cc(C(=O)Nc2ccc(C)c(S(=O)(=O)N3CCOCC3)c2)c2ccccc2n1` to `O=C(c1cc(-c2ccco2)nc2ccccc12)N(Cc1nnc(-c2ccc(Cl)cc2)o1)C1CC1`, the inhibition falls from 3.28% to -3.48%.

Going from `Cc1ccc(OCCC(=O)Nc2ccc(S(=O)(=O)Nc3nccs3)cc2)cc1` to `COc1ccccc1OC(C)C(=O)Nc1ccc(S(=O)(=O)Nc2nccs2)cc1` (stereo not drawn), the inhibition falls from 23.7% to -2.37%.

Going from `CNCC(O)CN1CCN(c2ccccc2OC)CC1` (stereo not drawn) to `COc1ccccc1N1CCN(CCCCOc2ccc(F)cc2)CC1`, the inhibition rises from -12.4% to 1.05%.

Going from `COc1ccc(CN2CCN(Cc3ccc(OC)c(OC)c3OC)CC2)cc1` to `CCN(CC(=O)Nc1ccc(OC)cc1)C(=O)CSCc1ccc(C)cc1`, the inhibition rises from -16% to 7.06%.

Going from `CCN(CC(=O)Nc1ccc(NC(C)=O)cc1)C(=O)CSC(=S)N1CCCC1` to `COc1ccccc1C(=O)COC(=O)CSCC(=O)Nc1cc(C)on1`, the inhibition rises from 12.7% to 14.3%.

Going from `CC1(C)O[C@@H]2[C@H](O1)[C@@H](COS(=O)(=O)O)O[C@H]2n1cnc2c(=O)[nH]cnc21` to `OCC[C@H]1C[C@@H](O)[C@H](O)[C@@]2(OCCc3ccccc32)O1`, the inhibition falls from 10.8% to 3.29%.

Going from `Cc1cc(C(=O)N/N=C/c2ccccc2[N+](=O)[O-])c(C)o1` to `Cc1cc(C(=O)N/N=C\C(Br)=C\c2ccccc2)c(C)o1`, the inhibition falls from 2.69% to 1.9%.

In the case of `CCOc1ccc(-c2nc(N)ncc2-c2ccccc2OC)c(O)c1`, the inhibition was 34.9% (active).
With `O=C(NCCCN1CCOCC1)c1ccc([N+](=O)[O-])cc1[N+](=O)[O-]` the inhibition was 48.1% (active).
With `COc1ccc(Cl)cc1NC(=O)NC(C)C(C)(C)C` (stereo not drawn) the inhibition was 34.2% (active).
In the case of `CCC(CC)C(=O)Nc1ccc(S(=O)(=O)Nc2nccs2)cc1`, the inhibition was 32.1% (active).
With `COc1ccccc1N1CCN(Cc2ccc(OC)c3ccccc23)CC1` the inhibition was 72.3% (active).
`COc1ccccc1N1CCN(Cc2cc(OC)c3c(c2)OCO3)CC1` was tested, and the inhibition was 85.7% (active).
With `CC(=C/c1ccccc1)/C=N/NC(=O)c1cc(C)oc1C` the inhibition was 36.9% (active).
